Hits are enriched below; roughly 7.5% of the tested compounds scored in any of these assays.
FLuc modulator = inhibits or activates purified firefly luciferase, miR-21 counter-screen; P08659; purified FLuc, Km substrates, luminescence inhibition; Potency, µM (doses to about 57.5 µM), usual class: inhibitors; hit rate 6.9% among 360,000; AID 588342; further: nearly all actives have a fitted effect of over 55% in size
Target sequence (P08659 whole entry, looked up): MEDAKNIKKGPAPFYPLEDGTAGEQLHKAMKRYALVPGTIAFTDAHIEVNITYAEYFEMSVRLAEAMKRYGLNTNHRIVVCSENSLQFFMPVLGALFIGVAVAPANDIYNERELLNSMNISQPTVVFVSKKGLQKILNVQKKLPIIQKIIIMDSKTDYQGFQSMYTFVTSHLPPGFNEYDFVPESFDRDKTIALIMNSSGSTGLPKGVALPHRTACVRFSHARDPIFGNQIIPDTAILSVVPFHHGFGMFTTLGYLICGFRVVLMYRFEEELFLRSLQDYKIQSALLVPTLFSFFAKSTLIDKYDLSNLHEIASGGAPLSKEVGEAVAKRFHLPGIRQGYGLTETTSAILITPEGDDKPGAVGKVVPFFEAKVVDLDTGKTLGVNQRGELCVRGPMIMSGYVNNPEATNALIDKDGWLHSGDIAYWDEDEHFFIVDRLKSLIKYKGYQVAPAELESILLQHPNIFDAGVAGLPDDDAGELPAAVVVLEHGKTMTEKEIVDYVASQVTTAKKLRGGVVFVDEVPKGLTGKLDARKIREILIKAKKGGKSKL
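Biochemical qHTS of compounds, final roughly 60 µM downward over six points, against 10 nM purified firefly luciferase using Km concentrations of substrates (10 uM D-luciferin, 10 uM ATP) in Tris acetate pH 7.5 buffer; luminescence output.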
KinaseGlo FLuc = counter-screen: inhibitors of Kinase-Glo firefly luciferase; Q27757; Kinase-Glo luciferase, ATP luminescence, 8 min; Potency, µM (top dose mostly 38.3 µM), most hits filed as inhibitors; hit rate 0.28% among 200,000; AID 1379; further: nearly all actives have a fitted effect of over 60% in size
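Luminescence was the read-out, taken after 8-minute incubation at ambient temperature. Luciferase turned over luciferin with 10 uM ATP in imidazole pH 7.2 buffer containing KCl, MgCl2, Tween 20 and BSA.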
ELG1 genotox = genotoxicity induction in ELG1-luciferase HEK293T cells. Potency, µM (titrated, usually from 46 µM), actives largely listed as activators. AID 504466. HEK293T ELG1-luciferase reporter, luminescence, 16 h. hit rate 1.3% among 330,000; further: nearly all actives have a fitted effect of over 60% in size
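Luminescence read-out: rising ELG1-luciferase signal, reflecting elevated ELG1 protein under genetic stress, flags genotoxic compounds. Cells were treated for 16 hr at 37 °C before ONE-Glo detection.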
Rab9 prom act = Rab9 promoter activation; Huh7 Rab9 promoter-luciferase reporter, luminescence, 24 h; Potency, µM (titrated, usually from 9.22 µM), usual class: activators; hit rate 2.8% among 320,000; AID 485297; further: nearly all actives have a fitted effect of over 60% in size
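Luciferase signal after 10 min detection reagent at ambient indicates Rab9 promoter upregulation; stably transfected Huh7 cells were treated 24 h with compound in DMSO at 37 °C, 5% CO2.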
NPC1 promoter act = activators of NPC1 promoter. AID 485313. Potency, µM (series often up to 9.22 µM), hits mostly activators. hit rate 2.4% among 320,000. Huh7 NPC1 promoter luciferase reporter, 24 h; further: nearly all actives have a fitted effect of over 60% in size
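Luminescence from an NPC1 promoter-driven luciferase reporter in stably transfected Huh7 cells was measured after 24 h compound treatment at 37 °C, followed by 10 min ambient incubation with luciferase detection reagent.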
SMN2 splice up = increases expression of the SMN2 splice variant. HEK293 SMN2-luciferase splicing reporter, luminescence, 30-36 h. Potency, µM (highest dose often 46.1 µM), actives largely listed as activators. hit rate 2.8% among 210,000. AID 1458; further: nearly all actives have a fitted effect of over 55% in size
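HEK293 cells carry an SMN2 […]–luciferase reporter in which exon 7 inclusion puts luciferase in frame. Cells were plated 10-12 h before compound addition, then incubated 30-36 h at 37C. ONE-Glo luminescence was read; sodium butyrate at 4.5 mM final served as control.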
Each line names hits and unclear results; the compound was inactive in the other large screens. The call rests on the fitted dose curve; in most records, active means well fitted curve in the direction sought with a large enough effect; inconclusive means small, poorly fitted or top-dose-only effect, or another doubt; inactive means no such curve, though single readings can be large; an effect the other way counts as inactive or inconclusive.

CCOC(=O)c1ccccc1NC(=O)CN(c1cccc(C)c1C)S(=O)(=O)c1ccccc1	none (no result: KinaseGlo FLuc, ELG1 genotox, Rab9 prom act, NPC1 promoter act)
O=C(COc1cccc(C(F)(F)F)c1)N1CCN(c2ccc(O)cc2)CC1	none
O=C(Nc1cc(Br)ccc1O)c1cc(-c2cccs2)on1	FLuc modulator inconclusive, Rab9 prom act inconclusive (no result: KinaseGlo FLuc, SMN2 splice up)
CC1(C)CC(NC(=S)NCc2ccc3c(c2)OCO3)CC(C)(C)N1	none
O=[N+]([O-])c1cc(-c2nc(-c3ccco3)no2)ccc1NCc1ccccc1	FLuc modulator 15.1µM (no result: KinaseGlo FLuc, ELG1 genotox, Rab9 prom act, NPC1 promoter act, SMN2 splice up)
COc1ccc(OC)c(/C=N/c2c(-c3ccc(O)c(OC)c3)nc3ccccn23)c1	FLuc modulator inconclusive
CC(C)CSC1=NSC2=NC(=O)/C(=C\c3ccccc3)C(=N)N12	FLuc modulator 17µM, ELG1 genotox inconclusive, Rab9 prom act 2.8µM, NPC1 promoter act 3.2µM, SMN2 splice up inconclusive
COc1cccc2cc(-c3nc(-c4cccs4)no3)c(=O)oc12	FLuc modulator 0.076µM (no result: KinaseGlo FLuc, ELG1 genotox, Rab9 prom act, NPC1 promoter act)
COc1cccc(N2CCN(C(=O)c3ccc4ccccc4c3)CC2)c1	none (no result: KinaseGlo FLuc, SMN2 splice up)
Cc1cc(=O)oc2cc(OC(=O)c3ccccc3)ccc12	FLuc modulator 5.4µM
Cc1ccc(OC(=O)COc2ccccc2)c(-n2nc3ccccc3n2)c1	FLuc modulator 8.5µM, ELG1 genotox 7.3µM, Rab9 prom act 2µM, NPC1 promoter act 3.5µM
COc1ccc(C2Nc3ccccc3C(=O)N2c2ccc(C)cc2)cc1Cn1cc([N+](=O)[O-])cn1 (centres undefined)	FLuc modulator inconclusive, Rab9 prom act 4µM, NPC1 promoter act 4µM, SMN2 splice up 20µM
CCC(C)NC(=O)CN(c1cc(Cl)cc(Cl)c1)S(C)(=O)=O (centres undefined)	none (no result: SMN2 splice up)
CS(=O)(=O)N1CCC(C(=O)NCc2ccc(Cl)cc2)CC1	none (no result: KinaseGlo FLuc, SMN2 splice up)
COC(=O)CSc1nnc(SCc2ccccc2)s1	FLuc modulator 19µM
Cc1nnc(SCC(=O)Nc2ccc([N+](=O)[O-])cc2)n1CC1CCCO1 (centres undefined)	ELG1 genotox inconclusive (no result: KinaseGlo FLuc, SMN2 splice up)
COc1ccccc1/C=C(/C(=O)OCC(=O)Nc1cc(C)ccc1C)c1ccccc1	none
Cc1ccc(Nc2nc(N)c([N+](=O)[O-])c(NCCO)n2)cc1C	FLuc modulator 15µM (no result: KinaseGlo FLuc, SMN2 splice up)
CCOc1ccc(C(=S)NC2CCCCC2)cc1OCC	FLuc modulator inconclusive (no result: KinaseGlo FLuc, SMN2 splice up)
O=C(Nc1nc(-c2ccc(Cl)s2)cs1)c1cccs1	FLuc modulator 10.7µM, NPC1 promoter act inconclusive
CC(C)(C)c1ccc(OCCN2CCCC2)cc1	none
CCOc1cc(/C=N/Nc2nn3cnnc3c3ccccc23)ccc1O	FLuc modulator 5.4µM (no result: KinaseGlo FLuc, SMN2 splice up)
COc1cccc(OC)c1C(=O)Nc1nc(-c2ccccc2)cs1	none (no result: KinaseGlo FLuc, SMN2 splice up)
CC(C)c1nnc(NC(=O)c2sc3ccccc3c2Cl)s1	FLuc modulator 4.8µM, Rab9 prom act inconclusive, NPC1 promoter act 3.2µM, SMN2 splice up inconclusive
O=C(Nc1ccc2oc(-c3ccccc3)nc2c1)c1ccco1	FLuc modulator 4.8µM, ELG1 genotox inconclusive, Rab9 prom act 2.5µM, NPC1 promoter act 1.8µM, SMN2 splice up 13µM
CCOc1ccc(N2CC(c3nc4ccccc4n3Cc3cccc(Cl)c3)CC2=O)cc1 (centres undefined)	none (no result: KinaseGlo FLuc, ELG1 genotox, Rab9 prom act, NPC1 promoter act)
COc1ccc(C(=O)N/N=C/c2ccc(N3CCOCC3)s2)cc1OC	none (no result: KinaseGlo FLuc, SMN2 splice up)
CC(C)OC(=O)Cn1nnc2c(cnn2-c2ccccc2)c1=O	FLuc modulator 17µM
N#Cc1cccc(-c2nc(N3CCNCC3)c3ccccc3n2)c1	none (no result: FLuc modulator, ELG1 genotox, Rab9 prom act, NPC1 promoter act)
Cc1cc(C)c2c(CN3CCC(C)CC3)cc(=O)oc2c1	FLuc modulator 15.1µM, ELG1 genotox inconclusive, Rab9 prom act inconclusive, NPC1 promoter act inconclusive (no result: KinaseGlo FLuc, SMN2 splice up)
COc1ccc(NC(=O)CN(C)C2CCCCC2)c([N+](=O)[O-])c1	none
COc1cccc(-c2ccc(-c3noc(-c4ccccc4F)n3)c(OC)n2)c1	FLuc modulator inconclusive, ELG1 genotox inconclusive
CCOC(=O)c1c(C)[nH]c(CCC(=O)Nc2cc(C)ccc2OC)c1C	none (no result: KinaseGlo FLuc, ELG1 genotox, Rab9 prom act, NPC1 promoter act, SMN2 splice up)
COCCOC(=O)c1c(C)oc2ccc(OCc3ccccc3)cc12	none
O=S1(=O)N=C(Nc2nncs2)c2ccccc21	FLuc modulator 19µM
C=CCn1c(O)c(N=NC(=O)OC(C)(C)C)c2ccccc21	FLuc modulator 17µM
COc1ccc(N=C2NN=C(c3ccc4c(c3)OCCO4)CS2)cc1	FLuc modulator inconclusive

Screens (PubChem)
